VLA-4 inh – inhibition in a human VLA-4 binding assay | 330,000 tested, 0.2% active | VLA-4 expressing cells, ligand binding flow cytometry | inhibition, % (about 7 µM as worked out from the volumes in the protocol) | AID 2557; in the data active = inhibition above about 50%
NRP1-CendR mod – NRP-1/CendR interaction modulation; O14786; FAM-RPARPAR peptide binding to NRP-1, fluorescence polarization; inhibition, % at 25 µM; 360,000 tested, 0.85% active;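 active = inhibition or corrected inhibition above about 18%, plus a signal ratio from 0.5 to 1.5, limit read from the data, passing the limit was not always enough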
PKA-R2B act – activates the human PKA-R2B holoenzyme complex; AID 504700; P22694+P31323; PKA-R2B holoenzyme dissociation, Cy5-IP20 fluorescence polarization; R2B truncated from residue 108, S112A mutant; 0% DMSO only, 100% 113 µM cGMP; 340,000 tested, 0.079% active; activation, % at 11.4 µM;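 active = activation above a cutoff set at the mean over all compounds plus 3 SD, cut at about 18% in these data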;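 note: higher means more holoenzyme dissociation and a rise in polarization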
PKA-R1A activ – activators of PKA-R1A complex; P00514+P68181; PKA-R1A dissociation, Cy5-IP20 fluorescence polarization; scaled: DMSO 0%, 113 µM cGMP 100%; activation, % at 11.4 µM; 340,000 tested, 0.083% active;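 active = percent activation above the mean of all tested compounds plus 3 SD, cut at about 19% in these data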;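 note: higher means more PKAc released from R1A so a rise in polarization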
ATG4B inhibitor – ATG4B (human) cysteine protease inhibition; Q9Y4P1; ATG4B cleavage of LC3-PLA2, NBD-HPC fluorescence, 1 h; inhibition, % at 8.33 µM; 340,000 tested, 0.51% active; AID 504462
Target sequence (Q9Y4P1 whole entry, looked up): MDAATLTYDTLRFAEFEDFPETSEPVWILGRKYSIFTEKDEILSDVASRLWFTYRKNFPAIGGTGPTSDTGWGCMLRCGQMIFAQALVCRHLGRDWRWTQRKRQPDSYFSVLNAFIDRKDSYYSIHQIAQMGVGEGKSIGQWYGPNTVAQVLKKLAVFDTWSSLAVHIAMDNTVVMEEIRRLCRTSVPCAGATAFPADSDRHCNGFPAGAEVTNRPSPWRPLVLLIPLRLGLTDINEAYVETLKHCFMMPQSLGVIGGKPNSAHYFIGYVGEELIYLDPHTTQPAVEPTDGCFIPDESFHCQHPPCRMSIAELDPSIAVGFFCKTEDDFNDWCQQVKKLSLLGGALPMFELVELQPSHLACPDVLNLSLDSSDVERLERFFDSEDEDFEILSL
VLA-4 allo CP – confirmation of allosteric modulators of human VLA-4 integrin. inhibition, % at 6.7 µM. 1,300 tested, 2% active. U937 cells, HUTS-21 LIBS mAb binding, flow cytometry; LDV ligand present at threefold Kd. AID 2813. shares compounds with VLA-4 inh
A number is an active result; . = inactive; / = no result shown. Most compounds without a hit are left out; they make up all but 1.6% or so of the library. Cut-off read from the data, not from the text of the source, unless noted: active = inhibition above about 40%; inactive = the rest.

SMILES	VLA-4 inh	NRP1-CendR mod	PKA-R2B act	PKA-R1A activ	ATG4B inhibitor	VLA-4 allo CP
Cc1ccc(NC(=O)c2cc(S(=O)(=O)N3CCCCC3)ccc2N2CCOCC2)cc1S(=O)(=O)N(C)C	/	.	.	.	.	.
COc1ccc2c(-c3ccc(OCCN4CCOCC4)cc3)c(-c3ccccc3OC)sc2c1	/	.	.	.	.	.
O=C1NN(c2ccccc2)C(=O)/C1=C/c1cccs1	.	/	/	/	/	.
FC(F)(F)c1cccnc1N1CCN(c2ncnc3nc[nH]c23)CC1	49.7	.	.	.	.	.
Cc1c(NC(=O)c2ccc(Cl)c(S(=O)(=O)N3CCOCC3)c2)c(=O)n(-c2ccccc2)n1C	.	.	.	.	.	.
COC(=O)c1ccccc1NC(=O)NCc1cccnc1	.	.	.	.	.	/
Cc1c(NC(=O)C2CC=CCC2C(=O)O)c(=O)n(-c2ccccc2)n1C (stereo not drawn)	.	.	.	.	.	.
Oc1ccc(Br)cc1/C=N/n1c(-c2ccccc2)n[nH]c1=S	.	.	.	.	.	/
COc1ccccc1CNC(=O)CN(C)S(=O)(=O)c1ccc(F)cc1	.	.	.	.	.	.
O=C1NC(=S)SC1=Cc1ccccc1Cl	/	.	.	.	.	/
Clc1cccc(/C=N/Nc2nnc(Cl)c3ccccc23)c1	.	.	.	.	.	/
Cc1c(CC(=O)O)c(=O)oc2cc(OCc3ccc(Cl)cc3)ccc12	.	.	.	.	.	/
O=C(c1ccco1)N1CCN(C(=O)c2cc(-c3ccccc3)nc3ccccc23)CC1	.	.	.	.	.	/
Cc1cc2nc3c(c(=O)n2[nH]1)CCCC3	91	.	.	.	.	.
Cc1cc(Cl)ccc1OCc1nnc2n1CCCCC2	.	.	.	.	.	/
CC(NC(=O)c1ccccc1F)c1nnc(SCC(=O)Nc2nccs2)n1C (stereo not drawn)	.	.	.	.	.	.
COCCNC(=S)Nc1cc2oc3ccccc3c2cc1OC	.	.	.	.	.	/
O=C(OCc1cn([C@H]2CN(C(=O)C3CCCCC3)[C@@H](c3ccccc3)C[C@@H]2O)nn1)c1ccccc1	/	.	.	.	/	/
Cc1coc2cc3oc(=O)c(CCC(=O)NCc4ccccn4)c(C)c3cc12	.	.	.	.	.	/
OCCC1CN(Cc2cnc(-c3ccccc3)s2)CCN1C1CCCC1 (stereo not drawn)	.	.	.	.	.	.
COc1ccc(OCC(=O)Nc2ccccc2C(=O)NC(C)C)cc1	.	.	.	.	.	.
O=C(c1ccco1)N1CCN(C(=O)c2cc(-c3ccncc3)nc3ccc(Br)cc23)CC1	.	.	.	.	.	.
COC(=O)C1=C(NC(=O)COc2ccc(Cl)cc2Cl)CCS1	.	.	.	.	.	/
O=C(N1CCOCC1)N1CCC(NC(=O)C23CC4CC(CC(C4)C2)C3)CC1	52.3	.	.	.	.	.
CCC(C)CN1C(=O)CSCC1(C)C(=O)Nc1ccc2c(c1)OCCO2 (stereo not drawn)	/	.	/	/	/	/
SMILES	VLA-4 inh	NRP1-CendR mod	PKA-R2B act	PKA-R1A activ	ATG4B inhibitor	VLA-4 allo CP
CC(C)OCCCn1c(-c2ccco2)nc2nc3ccccc3nc21	.	.	.	.	.	/
Cc1cc(N(CCO)CCO)nc(-n2nc(C)cc2C)n1	.	.	.	.	.	/
O=c1c2[nH]c3ccc(F)cc3c2ncn1C1CCCCC1	96	.	.	.	.	.
Cc1cc(C)n(CC2CC(=O)N(c3cc(Cl)cc(Cl)c3)C2=O)n1 (stereo not drawn)	.	.	.	.	.	/
COc1ccc(NC(=O)Cn2cc(C(C)=O)c3ccccc32)cc1	.	.	.	.	.	.
O=C(c1cc(-c2ccco2)nc2ccccc12)N1CCN(Cc2ccccc2)CC1	.	.	.	.	.	.
CC(=O)c1ccccc1NS(=O)(=O)c1ccccc1Cl	.	.	.	.	.	.
O=C(COC(=O)c1ccc([N+](=O)[O-])o1)Nc1cccc(S(=O)(=O)N2CCCCC2)c1	.	.	.	.	.	/
Nc1nc(CN2CCN(c3ccccc3F)CC2)nc(Nc2ccccc2)n1	76.5	.	.	.	.	.
Cc1ccc(-c2nnc(Nc3ccc(OCC(N)=O)cc3)c3ccccc23)cc1S(N)(=O)=O	.	.	.	.	.	/
CC(C)OCCCNc1nc(-c2ccccc2)nc2ccccc12	.	.	.	.	.	/
O=C(COC(=O)c1c(Cl)cccc1Cl)NC1CCCCCCC1	.	.	.	.	.	.
O=c1c2[nH]c3ccc(F)cc3c2ncn1Cc1ccncc1	.	.	.	.	.	.
COc1ccccc1CCN=C(N)NS(=O)(=O)c1ccc(C)c(C)c1	.	.	.	.	.	/
O=C(NNC(=O)c1ccccc1F)c1ccc(Cl)c(S(=O)(=O)N2CCOCC2)c1	.	.	.	.	.	/
CCC(C(=O)OCC(=O)Nc1c(C)n(C)n(-c2ccccc2)c1=O)c1ccccc1 (stereo not drawn)	.	.	.	.	.	.
COc1ccccc1CC(=O)N1CCN(S(=O)(=O)c2ccccc2F)CC1	51.8	.	.	.	.	.
O=C(Nc1ccccc1Cl)c1cc(S(=O)(=O)N2CCCCC2)ccc1N1CCOCC1	.	.	.	.	.	.
Cc1c(NC(=O)c2ccccc2N(C)S(=O)(=O)c2ccccc2)c(=O)n(-c2ccccc2)n1C	.	.	.	.	.	.
O=C(O)CN1C(=O)CC(c2ccccc2)CC1=O	.	.	.	.	.	/
O=C(c1cccc(NC2=NC3CS(=O)(=O)CC3S2)c1)N1CCN(c2ncccn2)CC1 (stereo not drawn)	.	.	.	.	.	.
O=C(CCc1ccc(S(=O)(=O)N2CCOCC2)cc1)Nc1ccccc1F	56.2	.	.	.	.	.
Cc1ccc(SCC(=O)OCC(=O)NC2CCCCCCC2)cc1	55	.	.	.	.	.
CCC(C)NC(=O)c1ccccc1NC(=O)COc1ccc(OC)cc1 (stereo not drawn)	/	.	.	.	.	.
COc1ccc(CNC(=O)N2CCN(c3cccc(C)c3C)CC2)cc1OC	.	.	.	.	.	/
NS(=O)(=O)c1ccc(CNC(=O)C(Cc2ccccc2)NS(=O)(=O)c2ccccc2F)cc1 (stereo not drawn)	.	.	.	.	.	.

Compound activity deposited in PubChem BioAssay by several laboratories.
